The values that follow come from PubChem BioAssay (NCI).

The nature of experiment [1]: NCI Yeast Anticancer Drug Screen. Data for the rad50 strain (AID 155).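 Note: 0% = growth of vehicle-only cultures of the same strain.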 As to conditions: S. cerevisiae rad50 strain growth inhibition, stronger effect = higher value. An outline of the steps:
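A DNA repair-deficient yeast mutant serves as the test organism; compound-induced growth inhibition is calculated against vehicle-treated cells.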

Experiment [2] can be described thus: NCI Yeast Anticancer Drug Screen. Data for the mec2-1 strain (AID 157). Conditions: S. cerevisiae mec2-1 strain, stronger effect = higher value. An outline of the steps:
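Vehicle-treated cultures served as reference for growth inhibition of compound-exposed mec2-1 yeast.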

A short description of experiment [3]: NCI Yeast Anticancer Drug Screen. Data for the sgs1 mgt1 strain (AID 161).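 Note: 0% = growth of cultures given vehicle only.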 Conditions: S. cerevisiae sgs1 mgt1 strain, stronger effect = higher value. The gist of the method:
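Mutant yeast exposed to compound; growth scored against vehicle-only wells.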

The nature of experiment [4]: NCI Yeast Anticancer Drug Screen. Data for the cln2 rad14 strain (AID 165).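 Note: 0% = growth equal to vehicle treated cultures.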 As to conditions: S. cerevisiae cln2 rad14 strain, stronger effect = higher value. The gist of the method: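 Each compound was tested on cln2 rad14 yeast. Inhibition of growth was calculated against vehicle-exposed controls.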
A short description of experiment [5]: NCI Yeast Anticancer Drug Screen. Data for the bub3 strain (AID 167). As to conditions: S. cerevisiae bub3 mutant strain, stronger effect = higher value. An outline of the steps: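 Inhibition values come from growth of compound-treated mutant yeast normalised to vehicle-treated controls.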
Experiment [6] can be described thus: NCI Yeast Anticancer Drug Screen. Data for the mlh1 rad18 strain (AID 175). Conditions: S. cerevisiae mlh1 rad18 strain growth inhibition, stronger effect = higher value. An outline of the steps: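 Vehicle-treated cultures served as the reference for growth inhibition in a yeast strain carrying DNA damage repair alterations exposed to each compound.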
Setting [7] is: at 5.0 µM (retest, dose inferred, filed as 0.5).
The mark [8] stands for this setting: at 50.0 µM (retest, dose inferred, filed as 5.0).

Compounds without any hit were thinned out: in the full panel of roughly 79,000, 15% have a hit. Values without a mark were called inactive. The source made the active and inactive calls. Cut-off read from the data, not from the text of the source: active = growth inhibition above about 70%; inactive = the rest.

As to `CC(=O)/C(=C\c1ccc(N(C)C)cc1)C(C)=[N+](C)C(=O)c1c(/[N+](C)=C(C)\C(=C\c2ccc(N(C)C)cc2)C(C)=O)ncn1C`, the growth inhibition in experiment [1] (setting [7]) is 31%; in experiment [1] (setting [8]), 47%; in experiment [1] (at 50.0 µM) it was 87.7% (active); in experiment [2] (setting [7]) it was 14%; in experiment [2] (setting [8]) it was 70% (active); in experiment [2] (at 50.0 µM) it was 7.45%. Also, the growth inhibition in experiment [3] (setting [7]) was 47%; in experiment [3] (setting [8]) it was 66%; in experiment [3] (at 50.0 µM) it was 77.3% (active); in experiment [4] (setting [7]), -5%; in experiment [4] (setting [8]), 43%; in experiment [4] (at 50.0 µM) it was 24.7%. Also, the growth inhibition in experiment [5] (setting [7]) was 10%; in experiment [5] (setting [8]) it was 43%; in experiment [5] (at 50.0 µM) it was 43.4%; in experiment [6] (setting [7]), 49%; in experiment [6] (setting [8]) it was 53%; in experiment [6] (at 50.0 µM) it was 85% (active).
For the molecule `O=C/C(Br)=C\c1ccccc1`, the growth inhibition in experiment [1] (setting [7]) is 36%; in experiment [1] (setting [8]), 99% (active); in experiment [1] (at 50.0 µM), 55.2%; in experiment [2] (setting [7]) it was 20%; in experiment [2] (setting [8]), 99% (active); in experiment [2] (at 50.0 µM), 99.2% (active). Also, the growth inhibition in experiment [3] (setting [7]) is 25%; in experiment [3] (setting [8]) it was 99% (active); in experiment [3] (at 50.0 µM) it was 49.5%; in experiment [4] (setting [7]), 12%; in experiment [4] (setting [8]), 99% (active); in experiment [4] (at 50.0 µM), 98.4% (active). Besides, the growth inhibition in experiment [5] (setting [7]) is 26%; in experiment [5] (setting [8]), 99% (active); in experiment [5] (at 50.0 µM), 48.4%; in experiment [6] (setting [7]) it was 16%; in experiment [6] (setting [8]) it was 99% (active); in experiment [6] (at 50.0 µM), 7.45%.
`CCOC(=O)c1ccc(C(C)C)cc1`: the growth inhibition was 3% in experiment [1] (setting [7]); 96% (active) in experiment [1] (setting [8]); 40.5% in experiment [1] (at 50.0 µM); 3% in experiment [2] (setting [7]); 100% (active) in experiment [2] (setting [8]); 79.6% (active) in experiment [2] (at 50.0 µM). In addition, the growth inhibition in experiment [3] (setting [7]) is 3%; in experiment [3] (setting [8]), 94% (active); in experiment [3] (at 50.0 µM) it was 55.5%; in experiment [4] (setting [7]), -1%; in experiment [4] (setting [8]), 97% (active); in experiment [4] (at 50.0 µM) it was 21.6%. The growth inhibition in experiment [5] (setting [7]) is 4%; in experiment [5] (setting [8]) it was 99% (active); in experiment [5] (at 50.0 µM), 84.3% (active); in experiment [6] (setting [7]), 4%; in experiment [6] (setting [8]), 96% (active); in experiment [6] (at 50.0 µM), 62.1%.
Turning to `COc1ccc(C(=O)C2=C(C)Nc3ccc(Br)cc3S2)cc1`, the growth inhibition was -2% in experiment [1] (setting [7]); 27% in experiment [1] (setting [8]); 4.55% in experiment [1] (at 50.0 µM); -2% in experiment [2] (setting [7]); 20% in experiment [2] (setting [8]); 14.1% in experiment [2] (at 50.0 µM). In addition, the growth inhibition in experiment [3] (setting [7]) is -12%; in experiment [3] (setting [8]), 44%; in experiment [3] (at 50.0 µM), -4.7%; in experiment [4] (setting [7]), -8%; in experiment [4] (setting [8]) it was 16%; in experiment [4] (at 50.0 µM) it was -3.4%. The growth inhibition in experiment [5] (setting [7]) is -9%; in experiment [5] (setting [8]), 38%; in experiment [5] (at 50.0 µM), -0.3%; in experiment [6] (setting [7]) it was -7%; in experiment [6] (setting [8]), 23%; in experiment [6] (at 50.0 µM), 12.4%.
Take `O=C(O)COc1c(Cl)c(Cl)c(Cl)c(Cl)c1Cl.[Cu+2]`: the growth inhibition in experiment [1] (setting [7]) is 28%; in experiment [1] (setting [8]), 98% (active); in experiment [1] (at 50.0 µM), 88% (active); in experiment [2] (setting [7]), 20%; in experiment [2] (setting [8]), 99% (active); in experiment [2] (at 50.0 µM), 93.7% (active). Besides, the growth inhibition in experiment [3] (setting [7]) was 42%; in experiment [3] (setting [8]), 99% (active); in experiment [3] (at 50.0 µM), 92.7% (active); in experiment [4] (setting [7]) it was 7%; in experiment [4] (setting [8]) it was 99% (active); in experiment [4] (at 50.0 µM) it was 86% (active). Moreover, the growth inhibition in experiment [5] (setting [7]) is 9%; in experiment [5] (setting [8]) it was 99% (active); in experiment [5] (at 50.0 µM), 89.2% (active); in experiment [6] (setting [7]), 22%; in experiment [6] (setting [8]), 99% (active); in experiment [6] (at 50.0 µM), 86.3% (active).
`S=c1n(-c2ccc(Cl)cc2)c2nc3ccccc3nc(/c2=N\Nc2cc(Cl)ccc2Cl)n1-c1ccc(Br)cc1`: the growth inhibition in experiment [1] (setting [7]) was 2%; in experiment [1] (setting [8]), 16%; in experiment [1] (at 50.0 µM) it was 50.3%; in experiment [2] (setting [7]), -9%; in experiment [2] (setting [8]), -12%; in experiment [2] (at 50.0 µM), 84.5% (active). For the same molecule, the growth inhibition in experiment [3] (setting [7]) was 0%; in experiment [3] (setting [8]), 9%; in experiment [3] (at 50.0 µM), 78% (active); in experiment [4] (setting [7]), -6%; in experiment [4] (setting [8]), -24%; in experiment [4] (at 50.0 µM), 76% (active). For the same molecule, the growth inhibition in experiment [5] (setting [7]) is -6%; in experiment [5] (setting [8]) it was 15%; in experiment [5] (at 50.0 µM) it was 85.1% (active); in experiment [6] (setting [7]), 1%; in experiment [6] (setting [8]), 4%; in experiment [6] (at 50.0 µM) it was 68%.
